Test results published in PubChem BioAssay (Tox21).
Values joined by “and” are separate entries in the source; they are usually repeats but may differ in a detail not shown here. Equal entries are not always repeated. Results filed as inconclusive are left out. Where a call stands in place of a potency, no number is given. Active and inactive are the calls of the source. Calls come from the whole dose curve; as a rule, active = well fitted inhibition curve with a large enough effect in the repeat runs; inconclusive = weak or mixed curves; inactive = no such curve, though single readings can be large or run the other way.

assay: qHTS assay to identify small molecule antagonists of the thyroid receptor (TR) signaling pathway (AID 743065); settings: GH3.TRE-Luc, T3-stimulated luciferase inhibition, 23.5 h; series mostly up to 70.3 µM; activity, negative = inhibition: at the top concentration; note: nearly all actives have a fitted effect of over 55% in size
Source text: U.S. Tox21 Program National Center for Advancing Translational Sciences [NCATS] NIH Chemical Genomics Center [NCGC] U.S. Environmental Protection Agency [EPA] National Institutes of Environmental Health Sciences [NIEHS] National Toxicology Program [NTP] U.S. Food and Drug Administration [FDA] Tox21 Assay Overview: Thyroid receptor (TR), a nuclear hormone receptor, plays an important role in development, proliferation, differentiation, metabolism, brain function, and cardiovascular system. […] To profile the Tox21 10K compound library in TR signaling, a cell-based GH3-TRE-Luc assay (GH3.TRE-Luc cell line, developed by the laboratory of Dr. Albertinka J. Murk, Wageningen University) was used to measure the inhibition of TR. GH3 (rat pituitary tumor) cells stably expressing a TR activity sensor consisting of two TR response elements and a luciferase reporter gene.
Tox21 Assay Protocol Summary: GH3.TRE-Luc cells were dispensed at 1500 cells/4 uL/well into 1536-well white solid bottom plates using a Multidrop Combi dispenser (Thermo Fisher Scientific Inc., Waltham, MA). After the assay plates were incubated at 37 C for 4 hours, 23 nL of library compound or DMSO controls was transferred to the assay plates by a pintool station (Kalypsys, San Diego, CA), followed by addition of 1 ul of T3 (1 nM, final concentration in the wells) to stimulate TR transactivation. The assay plates were incubated at 37 C for 23.5 h, and then 1 uL of CellTiter-Fluor reagent (Promega, Madision, WI) of measuring cytotoxicity was added to each well using a Bioraptr Flying Reagent Dispenser (FRD) workstation (Beckman Coulter, Indianapolis, IN, USA). The plates were incubated at 37 C and 5% CO2 for additional 30 min, and fluorescence intensity was measured by a ViewLux plate reader (PerkinElmer, Shelton, CT). For measuring luciferase reporter gene activity, 4 uL of ONE-Glo Luciferase Assay reagent (Promega) was added to each well using a Bioraptr FRD (Beckman Coulter), followed by 30 min incubation at room temperature. The luminescence intensity of plates was recorded by a ViewLux plate reader (PerkinElmer, Shelton, CT).
Potency is the fitted concentration of half-maximal effect.

Row | SMILES | Potency | activity, negative = inhibition
1 | CC(C)Cc1ccccc1 | inactive | 
2 | COC(=O)c1ccccc1O | inactive | 
3 | CCCCCCCCCCCCOCC1CO1 (stereo not given) | inactive | 
4 | CN(CCOc1ccc(CC2SC(=O)NC2=O)cc1)c1ccccn1 (stereo not given) | 54.2 µM (active) | 
5 | CCOC(=O)[C@H](CCc1ccccc1)N[C@@H](C)C(=O)N1Cc2ccccc2C[C@H]1C(=O)O |  | 10.4% (inactive)
6 | CC(C)(CO)COC(=O)C(C)(C)CO | inactive | 
7 | NS(=O)(=O)c1cc2c(cc1Cl)NC=NS2(=O)=O | inactive | 
8 | Cc1cc(=O)[nH]c(C(C)C)n1 | inactive | 
9 | Clc1cc(Cl)c(Cl)cc1Cl | inactive | 
10 | C=C(C)C(=O)OCCCCCCCCCCCC | inactive | 
11 | CCCCCCCCCC(=O)O |  | -8.15% (inactive)
12 | COCC(C)O (stereo not given) | inactive | 
13 | C[C@@H](O)[C@H]1C(=O)N2C(C(=O)O)=C(S[C@@H]3CN[C@H](C(=O)N(C)C)C3)[C@H](C)[C@H]12 |  | 1.74% (inactive)
14 | C=C(C#N)C(=O)OCC |  | 23.8% (inactive)
15 | OC1CCCC1 | inactive | 
16 | Cc1cc(NS(=O)(=O)c2ccc(N)cc2)no1 |  | 6.39% (inactive)
17 | CCCCOCCOCCOC(=O)CCCCC(=O)OCCOCCOCCCC | inactive | 
18 | Cn1c([N+](=O)[O-])cnc1COC(N)=O | inactive | 
19 | CN(C)c1ccc(C(=N)c2ccc(N(C)C)cc2)cc1 | 7.6 µM (active) and 7.4 µM (active) | 
20 | C=C(C)C(=O)OCCC[Si](OC)(OC)OC | inactive | 

Row | SMILES | Potency | activity, negative = inhibition
21 | NC(=O)NNc1ccccc1 | inactive | 
22 | CCc1ccc(O)cc1 | inactive | 
23 | COCC(=O)O | inactive | 
24 | Cc1cc(Cc2ccc(N)c(C)c2)ccc1N | inactive | 
25 | O=C(c1cc(O)c(O)c(O)c1)c1ccc(O)c(O)c1O | 43.1 µM (active) and 68.6 µM (active) | 
26 | O=[N+]([O-])c1cccc(Cl)c1 | inactive | 
27 | O=C(O)c1cc(-c2ccccc2)nc2ccccc12 | inactive | 
28 | Cc1ccc(C(=O)O)o1 | inactive | 
29 | CC(C)NCC(O)COc1cccc2ccccc12 (stereo not given) | 61.8 µM (active) and 54.5 µM (active) | 
30 | COC(=O)c1ccc(C(=O)OC)cc1 | inactive | 
31 | O=C(O)c1ccc([N+](=O)[O-])cc1 | inactive | 
32 | C=C(C)C(=O)OCCCCCC | inactive | 
33 | CN(C)c1cccc(O)c1 | inactive | 
34 | NC(=O)/N=N/C(N)=O | inactive | 
35 | Nc1c(S(=O)(=O)O)cc(Br)c2c1C(=O)c1ccccc1C2=O |  | -3.84% (inactive)
36 | O=[N+]([O-])C(CO)(CO)CO | inactive | 
37 | CCCCOCCO | inactive | 
38 | O=C1N=C(O)CN1/N=C/c1ccc(-c2ccc([N+](=O)[O-])cc2)o1 | 27.3 µM (active) | 
39 | CNC[C@H](O)[C@@H](O)[C@H](O)[C@H](O)CO | inactive | 
40 | O=C(c1ccc(O)cc1)c1ccc(O)cc1O | inactive | 
